The whole screen tested about 59,000 compounds, of which fewer than 10 were called active. Not all results are given here. A number with no mark means an inactive call. No rule for the calls is given here.

The assay is described as follows: qHTS Assay for Spectroscopic Profiling in A647 Spectral Region. The following applies: Compound fluorescence, A647 channel (570/671 nm), Tris buffer; hits give high values. The text has this: NIH Molecular Libraries Screening Centers Network [MLSCN] NIH Chemical Genomics Center [NCGC] […] Occasionally, the artifactual effect may originate from the compounds own spectral or other biophysical properties which generally tend to track its assay concentration. Pre-screening/profiling the library with respect to the compounds spectral properties should help one exclude false positives early on. While the most informative fluorescent profiling data set is obtained by performing a full excitation and emission scan of each well by using a monochromator-based plate reader, such an approach is practical only on a very limited scale as scanning each well requires long time. An alternative approach, applied here, is to perform plate reader scans using selected excitation and emission wavelength pairs to generate a multidimensional relational database that correlates compound concentration and the respective relative fluorescence intensity at a given wavelength set. A standard curve of Alexa 647 (A647) present on each plate as six-point concentration series, was used to compute a normalized fluorescence response, termed dye-equivalent concentration, for each compound at each concentration.
NCGC Assay Protocol Summary: Buffer: 100 mM Tris buffer, pH 8.0 Dye standard plate: The wells in columns 1 through 4 of a Kalypsys polypropylene 1536-well compound plate were filled with standard solutions of fluorophore corresponding to the spectral region of interest. Solutions of A647 were placed in the following wells: AC1, AD1: 3 mM, AC2, AD2: 300 uM, AC3, AD3: 30 uM, AC4, AD4: zero (DMSO), AE1, AF1: 3 uM, AE2, AF2: 900 nM, AE3, AF3: 300 nM, AE4, AF4: zero (DMSO). Assay Steps: Six uL of buffer were dispensed to 1536-well Greiner black plates. Compounds and dye standards (23 nL) were transferred via Kalypsys PinTool. The plates were incubated for 15 min at room temperature, and then read on ViewLux (Perkin-Elmer) High-throughput CCD imager using 570 nm and 671 nm excitation and emission filter set. Keywords: NIH Roadmap, MLSCN, MLI, MLSMR, qHTS, NCGC, A647, A-647, Fluorescent Profiling.
A general note: In qHTS, concentration-response curves come from the screen itself.
For the compound `O=c1c(-c2cccs2)nc2cnc(Oc3ccccc3)nc2n1-c1ccccc1`, the max dye-equivalent concentration was 2.8 nM.

As to `COc1cc(C2C3C(=O)N(c4ccccc4)C(=O)C3ON2c2ccccc2)ccc1O` (stereo not given), the max dye-equivalent concentration was 30 nM.

Consider `COc1ccc2oc(=O)c(C(=O)O)cc2c1`, for which the max dye-equivalent concentration was 1 nM.

Take `O=C1N(Cc2ccc3c(c2)OCO3)c2ccccc2C1(O)c1c[nH]c2ccccc12` (stereo not given): the max dye-equivalent concentration is 1 nM.

On to `O=C1CCC(C(=O)Nc2ccc(OC(F)F)cc2)N1` (stereo not given), for which the max dye-equivalent concentration is 1 nM.

Regarding `CC(=O)N1CCC2(CCCN(c3ncccn3)C2)CC1`, the max dye-equivalent concentration was 1 nM.

Turning to `Cc1ccccc1Nc1nnc(C)c(=O)[nH]1`, the max dye-equivalent concentration is 45 nM.

Take `Cc1ccc(-n2c(N)c(C(=O)N3CCOCC3)sc2=S)c(C)c1`: the max dye-equivalent concentration is 1 nM.

Turning to `CC(=O)OC(C(=O)NC1CCCCC1)c1ccccc1` (stereo not given), the max dye-equivalent concentration is 30 nM.

As to `NC(=O)C1CCN(C(=O)c2ccc(C(F)(F)F)cc2)CC1`, the max dye-equivalent concentration is 1 nM.

On to `COc1cccc(Cn2c(=O)c(C)nc3cnc(Oc4ccccc4)nc32)c1`, for which the max dye-equivalent concentration was 1 nM.

For the compound `Cc1cccc(NC(=O)c2ccccc2NC(=O)C(C)(C)C)n1`, the max dye-equivalent concentration was 39 nM.

`CCc1ccccc1NC1c2ccccc2C(=O)N1c1cccnc1` (stereo not given): the max dye-equivalent concentration is 11 nM.

`CCOC(=O)c1c(C)nc(-c2ccccc2)nc1NC(=O)C(C)C`: the max dye-equivalent concentration is 1 nM.

`Cc1nc(NCc2ccccc2)c(C(N)=O)c2c1COC(C)(C)C2`: the max dye-equivalent concentration is 37 nM.

Turning to `COc1ccccc1CNC(=O)CCCn1c(=O)c2ccccc2n(CC(=O)NC2CCCC2)c1=O`, the max dye-equivalent concentration was 28 nM.

Turning to `O=C(c1cccs1)N1CCN(C(=O)N2CCOCC2)CC1`, the max dye-equivalent concentration was 9.6 nM.

Turning to `CC1Cc2nc(SCC(=O)Nc3ccccc3F)n(C)c(=O)c2S1` (stereo not given), the max dye-equivalent concentration is 1 nM.

Regarding `COc1ccc2nccc(C(=O)O)c2c1`, the max dye-equivalent concentration is 1 nM.

With `CCn1c(=N)c(S(=O)(=O)c2ccc(F)cc2)cc2c(=O)n3ccccc3nc21`, the max dye-equivalent concentration is 1.8 nM.

Turning to `O=C(CCCN1C(=O)CSc2ncccc21)N1CCN(c2cccc(C(F)(F)F)c2)CC1`, the max dye-equivalent concentration is 6.4 nM.

Regarding `COc1ccc(C(=O)Nc2cccnc2)cc1C(=O)Nc1cccnc1`, the max dye-equivalent concentration is 1.5 nM.

Turning to `OCCCN1c2ccccc2Nc2nnc(-c3ccccc3)cc21`, the max dye-equivalent concentration was 20 nM.

For `CCOC(=O)c1[nH]cnc1C(=O)NC1CCCCC1`, the max dye-equivalent concentration was 1 nM.

For the compound `ClC(Cl)(Cl)C(N1CCN(c2ccccc2)CC1)N1CCN(c2ccccc2)CC1`, the max dye-equivalent concentration was 1 nM.

Take `CN(Cc1ccco1)c1cc(-c2ccccc2C(F)(F)F)ncn1`: the max dye-equivalent concentration was 1 nM.

Take `CC(=O)Oc1cccc(N2C(=O)CC(Nc3ccc(N4CCOCC4)cc3)C2=O)c1` (stereo not given): the max dye-equivalent concentration is 1 nM.

For the compound `Cn1c(=O)[nH]c(=O)c2c1nc(N(CCO)Cc1ccccc1)n2Cc1ccccc1Cl`, the max dye-equivalent concentration is 78 nM.

Turning to `Cn1cccc1C(=O)N1CCC2(CC1)CN(c1cccc(-c3ccccc3)c1)C2`, the max dye-equivalent concentration is 18 nM.

In the case of `CCCCn1c(=S)[nH]c2ncccc2c1=O`, the max dye-equivalent concentration was 1 nM.

As for `CC1(C)SC2c3ccccc3C(=O)N2[C@@H]1C(=O)NCc1ccco1` (stereo not given in full), the max dye-equivalent concentration was 1 nM.

For the compound `O=C(O)CN1C(=O)CC(Cc2ccccc2)C1=O` (stereo not given), the max dye-equivalent concentration was 1 nM.

For the compound `O=C(Cc1c(F)cccc1Cl)N1CCN(C(=O)c2ccco2)CC1`, the max dye-equivalent concentration is 7.2 nM.

As for `CCCn1c(=O)c2[nH]c(-c3ccc(OCC(=O)NCCN)cc3)nc2n(CCC)c1=O`, the max dye-equivalent concentration is 50 nM.

Consider `O=c1[nH]c(=O)c2nc3ccccc3nc2[nH]1`, for which the max dye-equivalent concentration is 49 nM.

Turning to `Cc1nc2nc3c(cn2n1)C(=O)CC(c1ccccc1)C3` (stereo not given), the max dye-equivalent concentration was 28 nM.

As for `CSCC[C@H](NC(=O)NCc1cccs1)C(=O)O`, the max dye-equivalent concentration was 3.7 nM.

For `CN(C(=O)COc1nnc(-c2cccs2)c(-c2cccs2)n1)c1ccccc1`, the max dye-equivalent concentration is 1 nM.

Consider `Cc1cc(N2C(=O)C(=O)/C(=C(/O)c3ccccc3)C2c2cccc(Br)c2)no1` (stereo not given), for which the max dye-equivalent concentration was 1.8 nM.

As to `C/C(N)=C(\C#N)C(=O)NCCc1ccccn1`, the max dye-equivalent concentration is 39 nM.

`CCc1nnc(NC(=O)c2nc3nccc(C)n3n2)s1`: the max dye-equivalent concentration is 18 nM.

Turning to `N#Cc1ccc(CSc2nnc(-c3ccccn3)n2-c2ccc(Cl)cc2)cc1`, the max dye-equivalent concentration is 2.1 nM.

In the case of `Clc1ccc(C=Nc2ccc3c(c2)Cc2ccccc2-3)c(Cl)c1`, the max dye-equivalent concentration was 3.2 nM.

Consider `CN(C)CCCNC(=O)c1ccc2[nH]c3ccccc3c2c1`, for which the max dye-equivalent concentration was 3 nM.

`CC(C)CSC[C@@H]1O[C@H](n2cnc3c(N)nccc32)[C@H](O)[C@@H]1O`: the max dye-equivalent concentration is 13 nM.

The record behind these values is PubChem BioAssay AID592 (National Center for Advancing Translational Sciences (NCATS), 2007).
